{"source": "PubChem BioAssay (EPA / NIEHS)", "key": {"[1]": {"read-out": "Matrix Metallopeptidase 3 (MMP3), MMP3 (gene 4314)", "assay": "BSK_BF4T_MMP3: BioMAP Diversity Plus: BF4T Assay for Matrix Metallopeptidase 3 (MMP3) Biomarker Activity (AID 2284271)", "settings": "primary human bronchial epithelial cells with fibroblasts", "in_short": "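Co-culture of human bronchial epithelial cells and dermal fibroblasts dosed 24 h; MMP-3 measured by ELISA, positive-direction fit versus DMSO. Cytotoxicity tracked by SRB total-protein staining (560 nm) in parallel cultures.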"}, "[2]": {"read-out": "Tissue plasminogen activator (tPA), PLAT (gene 5327)", "assay": "BSK_BF4T_tPA: BioMAP Diversity Plus: BF4T Assay for Tissue plasminogen activator (tPA) Biomarker Activity (AID 2284272)", "settings": "primary human bronchial epithelial cells with fibroblasts", "in_short": "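tPA level quantified by ELISA at 24 h post-treatment in bronchial epithelial/dermal fibroblast co-cultures, gain of signal scored against DMSO baseline. Parallel cultures stained with 0.1% SRB (560 nm) to flag overt cytotoxicity.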"}, "[3]": {"read-out": "Plasminogen Activator Inhibitor-1 (PAI1), SERPINE1 (gene 5054)", "assay": "BSK_BF4T_PAI1: BioMAP Diversity Plus: BF4T Assay for Plasminogen Activator Inhibitor-1 (PAI1) Biomarker Activity (AID 2284273)", "settings": "primary human bronchial epithelial cells with fibroblasts", "in_short": "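Co-culture of human bronchial epithelial cells and dermal fibroblasts exposed to compound for 24 h. PAI-1 measured by ELISA; activity fitted in positive direction versus DMSO. Parallel SRB staining assessed overt cytotoxicity.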"}, "[4]": {"assay": "BSK_BF4T_SRB: Viability Assessment in the BioMAP Diversity Plus: BF4T Assay (AID 2284274)", "settings": "primary human bronchial epithelial cells with fibroblasts", "in_short": "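Co-culture of human bronchial epithelial cells and dermal fibroblasts (BioMAP BF4T) exposed 24 h. Total protein by sulforhodamine B staining (0.1% SRB after 10% TCA fixation, 560 nm) in parallel cultures; fitted vs DMSO.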"}, "[5]": {"read-out": "urokinase Plasminogen Activator (uPA), PLAU (gene 5328)", "assay": "BSK_BF4T_uPA: BioMAP Diversity Plus: BF4T Assay for urokinase Plasminogen Activator (uPA) Biomarker Activity (AID 2284275)", "settings": "primary human bronchial epithelial cells with fibroblasts", "in_short": "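Co-culture of human bronchial epithelial cells and dermal fibroblasts; uPA quantified by ELISA 24 hours after dosing, fitted relative to DMSO. Parallel SRB total-protein staining assessed overt cytotoxicity.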"}, "[6]": {"read-out": "Matrix Metallopeptidase 9 (MMP9), MMP9 (gene 4318)", "assay": "BSK_BF4T_MMP9: BioMAP Diversity Plus: BF4T Assay for Matrix Metallopeptidase 9 (MMP9) Biomarker Activity (AID 2284276)", "settings": "primary human bronchial epithelial cells with fibroblasts", "in_short": "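Co-culture of human bronchial epithelial cells and dermal fibroblasts dosed for 24 h; MMP-9 quantified by ELISA and fitted upward versus DMSO. Cytotoxicity monitored in parallel cultures by SRB total-protein staining at the biomarker time point.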"}, "[7]": {"read-out": "Interleukin-8 (IL8), CXCL8 (gene 3576)", "assay": "BSK_IMphg_IL8: BioMAP Diversity Plus: IMphg Assay for Interleukin-8 (IL8) Biomarker Activity (AID 2284277)", "settings": "primary human endothelial cells with macrophages", "in_short": "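Co-culture of human venular endothelial cells and macrophages exposed to chemicals for 24 h; IL-8 quantified by ELISA and compared against the DMSO baseline, with SRB total-protein staining in parallel cultures for cytotoxicity.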"}, "[8]": {"read-out": "Intercellular Adhesion Molecule 1 (ICAM1), ICAM1 (gene 3383)", "assay": "BSK_BE3C_ICAM1: BioMAP Diversity Plus: BE3C Assay for Intercellular Adhesion Molecule 1 (ICAM1) Biomarker Activity (AID 2284278)", "settings": "primary human bronchial epithelial cells", "in_short": "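Primary human bronchial epithelial cells were exposed to compound for 24 h, after which cell-surface ICAM-1 was quantified by ELISA. Activity was fitted in the gain-of-signal direction against DMSO as negative control and baseline.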"}, "[9]": {"read-out": "Interferon-inducible T-cell alpha chemoattractant (ITAC), CXCL11 (gene 6373)", "assay": "BSK_BE3C_ITAC: BioMAP Diversity Plus: BE3C Assay for Interferon-inducible T-cell alpha chemoattractant (ITAC) Biomarker Activity (AID 2284279)", "settings": "primary human bronchial epithelial cells", "in_short": "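BE3C cells (human primary bronchial epithelium), 24 h compound exposure, I-TAC by ELISA, DMSO = negative control/baseline, positive fitting direction.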"}, "[10]": {"read-out": "Interleukin-8 (IL8), CXCL8 (gene 3576)", "assay": "BSK_BE3C_IL8: BioMAP Diversity Plus: BE3C Assay for Interleukin-8 (IL8) Biomarker Activity (AID 2284280)", "settings": "primary human bronchial epithelial cells", "in_short": "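ELISA read-out of IL-8 in human lung bronchial epithelial primary cell cultures, 24 h post-dosing; endpoint analysed as signal increase relative to DMSO baseline.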"}, "[11]": {"read-out": "Epidermal growth factor receptor (EGFR), EGFR (gene 1956)", "assay": "BSK_BE3C_EGFR: BioMAP Diversity Plus: BE3C Assay for Epidermal growth factor receptor (EGFR) Biomarker Activity (AID 2284281)", "settings": "primary human bronchial epithelial cells", "in_short": "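Primary human lung bronchial epithelial cells; compound, 24 h; EGFR measured by ELISA; positive-direction fit vs DMSO baseline.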"}, "KRT18 (gene 3875)": {"read-out": "KRT18 (gene 3875)", "assay": "BSK_BE3C_Keratin818: BioMAP Diversity Plus: BE3C Assay for Keratin 818 Biomarker Activity (AID 2284282)", "settings": "primary human bronchial epithelial cells", "in_short": "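Human primary bronchial epithelial cells in the BE3C system were exposed to test chemical for 24 h, then Keratin 8/18 was quantified by ELISA. Activity was fitted in the positive direction against DMSO as negative control and baseline.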"}, "[12]": {"read-out": "Matrix Metallopeptidase 9 (MMP9), MMP9 (gene 4318)", "assay": "BSK_BE3C_MMP9: BioMAP Diversity Plus: BE3C Assay for Matrix Metallopeptidase 9 (MMP9) Biomarker Activity (AID 2284283)", "settings": "primary human bronchial epithelial cells", "in_short": "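ELISA read-out of MMP-9 after 24 h compound exposure of human lung bronchial epithelial primary cells (BE3C). Fit in gain direction vs DMSO negative control; total protein by SRB in parallel cultures flagged overt cytotoxicity.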"}, "[13]": {"read-out": "Plasminogen activator inhibitor-1 (PAI1), SERPINE1 (gene 5054)", "assay": "BSK_CASM3C_PAI1: BioMAP Diversity Plus: CASM3C Assay for Plasminogen activator inhibitor-1 (PAI1) Biomarker Activity (AID 2284284)", "settings": "primary human coronary artery smooth muscle cells"}, "[14]": {"read-out": "Monocyte Chemoattractant Protein-1 (MCP1), CCL2 (gene 6347)", "assay": "BSK_hDFCGF_MCP1: BioMAP Diversity Plus: hDFCGF Assay for Monocyte Chemoattractant Protein-1 (MCP1) Biomarker Activity (AID 2284285)", "settings": "primary human foreskin fibroblasts", "in_short": "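Human foreskin fibroblasts (hDFCGF system) were exposed to compound and secreted MCP-1 was measured by ELISA after 24 hours. Activity was fitted relative to DMSO. Cytotoxicity was checked by SRB total-protein staining in parallel cultures.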"}, "[15]": {"read-out": "Vascular cell adhesion molecule 1 (VCAM1), VCAM1 (gene 7412)", "assay": "BSK_IMphg_VCAM1: BioMAP Diversity Plus: IMphg Assay for Vascular cell adhesion molecule 1 (VCAM1) Biomarker Activity (AID 2284286)", "settings": "primary human endothelial cells with macrophages", "in_short": "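Human venular endothelial cells co-cultured with macrophages; VCAM-1 quantified by ELISA 24 h after dosing, fitted in the positive direction against DMSO. Cytotoxicity was checked in parallel cultures by SRB total-protein staining (0.1% SRB after 10% TCA fixation, 560 nm).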"}, "[16]": {"read-out": "Intercellular Adhesion Molecule 1 (ICAM1), ICAM1 (gene 3383)", "assay": "BSK_hDFCGF_ICAM1: BioMAP Diversity Plus: hDFCGF Assay for Intercellular Adhesion Molecule 1 (ICAM1) Biomarker Activity (AID 2284287)", "settings": "primary human foreskin fibroblasts", "in_short": "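Primary human foreskin fibroblasts (hDFCGF system) dosed with chemical; ICAM-1 quantified by ELISA at 24 h relative to DMSO. Parallel SRB total-protein staining to assess overt cytotoxicity.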"}, "CD40, CD40 (gene 958)": {"read-out": "CD40, CD40 (gene 958)", "assay": "BSK_IMphg_CD40: BioMAP Diversity Plus: IMphg Assay for CD40 Biomarker Activity (AID 2284288)", "settings": "primary human endothelial cells with macrophages", "in_short": "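Venular endothelial cells co-cultured with macrophages (human primary), CD40 measured by ELISA 24 h after dosing. Positive-direction fit vs DMSO baseline; cytotoxicity tracked by SRB total-protein staining in parallel cultures.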"}, "[17]": {"read-out": "TIMP metallopeptidase inhibitor 2 (TIMP2), TIMP2 (gene 7077)", "assay": "BSK_hDFCGF_TIMP2: BioMAP Diversity Plus: hDFCGF Assay for TIMP metallopeptidase inhibitor 2 (TIMP2) Biomarker Activity (AID 2284289)", "settings": "primary human foreskin fibroblasts", "in_short": "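Primary human foreskin fibroblasts in the hDFCGF system, dosed for 24 h; TIMP-2 level measured by ELISA, fitted in the positive direction against DMSO; cytotoxicity checked in parallel by sulforhodamine B total protein staining.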"}, "[18]": {"read-out": "Interleukin-1 alpha (IL1a), IL1A (gene 3552)", "assay": "BSK_IMphg_IL1a: BioMAP Diversity Plus: IMphg Assay for Interleukin-1 alpha (IL1a) Biomarker Activity (AID 2284290)", "settings": "primary human endothelial cells with macrophages", "in_short": "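Human venular endothelial cells co-cultured with macrophages, IMphg system. IL-1α is measured by ELISA 24 h after dosing and fitted in the positive direction against DMSO. Cytotoxicity is assessed by SRB staining of parallel cultures.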"}}, "note": "Values joined by “and” are separate entries in the source; they are usually repeats but may differ in a detail not shown here. Equal entries are not always repeated. More than one record can exist for a structure, and the calls need not agree. Active and inactive are the calls of the source. How the source made its calls: active means hit-call score of the fitted dose curve at least 0.9, where 1 is the maximum; inactive means score below 0.9."}
{"smiles": "O=C(O)C(F)(F)C(F)(F)C(F)(F)C(F)(F)C(F)(F)C(F)(F)C(F)(F)F", "values": [{"measurement": "outcome", "setting": "[1]", "value": "inactive"}, {"measurement": "AC50", "setting": "[2]", "value": "30 µM (active) and 1.85 µM (active)"}, {"measurement": "outcome", "setting": "[2]", "value": "inactive"}, {"measurement": "outcome", "setting": "[3]", "value": "inactive"}, {"measurement": "outcome", "setting": "[4]", "value": "inactive"}, {"measurement": "outcome", "setting": "[5]", "value": "inactive"}, {"measurement": "outcome", "setting": "[6]", "value": "inactive"}, {"measurement": "AC50", "setting": "[7]", "value": "20.5 µM (active) and 20.3 µM (active) and 25.2 µM (active)"}, {"measurement": "outcome", "setting": "[7]", "value": "inactive"}, {"measurement": "outcome", "setting": "[8]", "value": "inactive"}, {"measurement": "outcome", "setting": "[9]", "value": "inactive"}, {"measurement": "outcome", "setting": "[10]", "value": "inactive"}, {"measurement": "outcome", "setting": "[11]", "value": "inactive"}, {"measurement": "outcome", "setting": "KRT18 (gene 3875)", "value": "inactive"}, {"measurement": "outcome", "setting": "[12]", "value": "inactive"}, {"measurement": "outcome", "setting": "[13]", "value": "inactive"}, {"measurement": "outcome", "setting": "[14]", "value": "inactive"}, {"measurement": "outcome", "setting": "[15]", "value": "inactive"}, {"measurement": "outcome", "setting": "[16]", "value": "inactive"}, {"measurement": "outcome", "setting": "CD40, CD40 (gene 958)", "value": "inactive"}, {"measurement": "outcome", "setting": "[17]", "value": "inactive"}, {"measurement": "outcome", "setting": "[18]", "value": "inactive"}]}
{"smiles": "O=S(=O)(O)C(F)(F)C(F)(F)C(F)(F)C(F)(F)C(F)(F)C(F)(F)C(F)(F)C(F)(F)F", "values": [{"measurement": "AC50", "setting": "[1]", "value": "14.7 µM (active)"}, {"measurement": "outcome", "setting": "[1]", "value": "inactive"}, {"measurement": "outcome", "setting": "[2]", "value": "inactive"}, {"measurement": "outcome", "setting": "[3]", "value": "inactive"}, {"measurement": "outcome", "setting": "[4]", "value": "inactive"}, {"measurement": "outcome", "setting": "[5]", "value": "inactive"}, {"measurement": "AC50", "setting": "[6]", "value": "17.1 µM (active)"}, {"measurement": "outcome", "setting": "[6]", "value": "inactive"}, {"measurement": "outcome", "setting": "[7]", "value": "inactive"}, {"measurement": "AC50", "setting": "[8]", "value": "49.3 µM (active) and 53.4 µM (active)"}, {"measurement": "outcome", "setting": "[8]", "value": "inactive"}, {"measurement": "AC50", "setting": "[9]", "value": "40.8 µM (active) [middle of 4 runs]"}, {"measurement": "AC50", "setting": "[10]", "value": "30 µM (active) and 7.03 µM (active) and 2.79 µM (active)"}, {"measurement": "outcome", "setting": "[10]", "value": "inactive"}, {"measurement": "AC50", "setting": "[11]", "value": "16.5 µM (active) and 11.6 µM (active) and 13.2 µM (active)"}, {"measurement": "outcome", "setting": "[11]", "value": "inactive"}, {"measurement": "outcome", "setting": "KRT18 (gene 3875)", "value": "inactive"}, {"measurement": "AC50", "setting": "[12]", "value": "17.7 µM (active) [middle of 4 runs]"}, {"measurement": "outcome", "setting": "[13]", "value": "inactive"}, {"measurement": "outcome", "setting": "[14]", "value": "inactive"}, {"measurement": "outcome", "setting": "[15]", "value": "inactive"}, {"measurement": "outcome", "setting": "[16]", "value": "inactive"}, {"measurement": "outcome", "setting": "CD40, CD40 (gene 958)", "value": "inactive"}, {"measurement": "AC50", "setting": "[17]", "value": "30 µM (active) and 8.71 µM (active)"}, {"measurement": "outcome", "setting": "[17]", "value": "inactive"}, {"measurement": "outcome", "setting": "[18]", "value": "inactive"}]}
